What was measured:
Experiment in all cases: DAPPL (digital affinity profiling via proximity ligation, sequencing); 10 mM Tris-HCl pH 7.5, 50 mM NaCl, 1 mM DTT, 4% glycerol, room temperature, 30 min; GST-TFs on glutathione beads, 16-mer random dsDNA library, 0.1% formaldehyde crosslink after washing; high values mean tight binding
FEV = target: T1, FEV (Homo sapiens, UniProt Q99581 1-238); conditions: protein: recombinant; tags: N-terminal GST; dsDNA, one strand shown
T1 sequence: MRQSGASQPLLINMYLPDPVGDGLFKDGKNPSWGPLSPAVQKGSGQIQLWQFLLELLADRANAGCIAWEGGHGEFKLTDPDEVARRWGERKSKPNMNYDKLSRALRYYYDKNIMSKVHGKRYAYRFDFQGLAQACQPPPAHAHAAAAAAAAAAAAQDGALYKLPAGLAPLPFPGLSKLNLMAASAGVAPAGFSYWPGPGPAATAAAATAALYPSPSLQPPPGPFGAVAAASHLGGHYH
Summary of the method: (§1)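 Yeast served to express human transcription factors as GST fusions, which were then captured on glutathione beads and labelled with DNA barcodes. Pooled with a tag-only sample, they were incubated with 200 nmole of a 16-mer random double-stranded DNA library for 30 min at room temperature in Tris/NaCl/DTT/glycerol buffer, washed, crosslinked with 0.1% formaldehyde, ligated by proximity, amplified by PCR and sequenced. Dividing each hexamer's read frequency for a factor by its frequency for the tag-only sample gives the binding signal.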

ETV5 = ETV5 (Homo sapiens, UniProt P41161 1-510); conditions: protein: recombinant; tags: N-terminal GST; dsDNA, one strand shown
Summary of the method: as §1

HSF1 = HSF1 (Homo sapiens, UniProt Q00613 1-529); conditions: protein: recombinant; tags: N-terminal GST; chain copies: 3; dsDNA, one strand shown
Summary of the method: as §1

SPIC = target: T2, SPIC (Homo sapiens, UniProt Q8N5J4 1-248); conditions: protein: recombinant; tags: N-terminal GST; dsDNA, one strand shown
T2 sequence: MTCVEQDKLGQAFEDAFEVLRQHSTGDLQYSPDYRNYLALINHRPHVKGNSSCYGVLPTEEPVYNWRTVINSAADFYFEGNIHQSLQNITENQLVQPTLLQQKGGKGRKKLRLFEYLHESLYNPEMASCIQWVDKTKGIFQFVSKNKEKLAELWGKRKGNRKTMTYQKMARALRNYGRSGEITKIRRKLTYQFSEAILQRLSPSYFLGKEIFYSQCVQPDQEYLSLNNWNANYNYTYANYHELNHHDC
Summary of the method: as §1

ELF4 = ELF4 (Homo sapiens, UniProt Q99607 1-663); conditions: protein: recombinant; tags: N-terminal GST; dsDNA, one strand shown
Summary of the method: as §1

ELK4 = target: T3, ELK4 (Homo sapiens, UniProt P28324-2 1-405); conditions: protein: recombinant; tags: N-terminal GST; dsDNA, one strand shown
T3 sequence: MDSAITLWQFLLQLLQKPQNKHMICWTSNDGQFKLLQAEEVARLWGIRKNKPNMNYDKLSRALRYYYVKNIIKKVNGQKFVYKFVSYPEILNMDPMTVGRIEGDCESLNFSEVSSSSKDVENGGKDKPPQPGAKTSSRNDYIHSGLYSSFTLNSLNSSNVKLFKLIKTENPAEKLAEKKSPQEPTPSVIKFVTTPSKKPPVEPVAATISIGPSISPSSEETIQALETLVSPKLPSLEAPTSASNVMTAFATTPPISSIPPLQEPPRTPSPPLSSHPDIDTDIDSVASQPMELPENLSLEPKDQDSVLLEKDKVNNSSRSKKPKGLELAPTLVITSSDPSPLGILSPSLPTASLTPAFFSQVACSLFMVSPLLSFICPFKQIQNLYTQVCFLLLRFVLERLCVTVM
Summary of the method: as §1

ETV2 = target: T4, ETV2 (Homo sapiens, UniProt O00321 1-342); conditions: protein: recombinant; tags: N-terminal GST; dsDNA, one strand shown
T4 sequence: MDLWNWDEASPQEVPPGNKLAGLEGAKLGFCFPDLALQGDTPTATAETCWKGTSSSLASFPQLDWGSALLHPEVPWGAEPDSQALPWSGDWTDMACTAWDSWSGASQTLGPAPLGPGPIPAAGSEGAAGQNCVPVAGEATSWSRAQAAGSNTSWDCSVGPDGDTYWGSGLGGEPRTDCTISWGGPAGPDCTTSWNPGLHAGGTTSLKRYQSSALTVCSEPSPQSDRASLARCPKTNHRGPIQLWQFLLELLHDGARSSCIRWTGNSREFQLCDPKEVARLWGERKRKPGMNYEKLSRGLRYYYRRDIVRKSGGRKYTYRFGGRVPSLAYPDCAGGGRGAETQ
Summary of the method: as §1

ELF3 = target: T5, ELF3 (Homo sapiens, UniProt P78545 1-371); conditions: protein: recombinant; tags: N-terminal GST; dsDNA, one strand shown
T5 sequence: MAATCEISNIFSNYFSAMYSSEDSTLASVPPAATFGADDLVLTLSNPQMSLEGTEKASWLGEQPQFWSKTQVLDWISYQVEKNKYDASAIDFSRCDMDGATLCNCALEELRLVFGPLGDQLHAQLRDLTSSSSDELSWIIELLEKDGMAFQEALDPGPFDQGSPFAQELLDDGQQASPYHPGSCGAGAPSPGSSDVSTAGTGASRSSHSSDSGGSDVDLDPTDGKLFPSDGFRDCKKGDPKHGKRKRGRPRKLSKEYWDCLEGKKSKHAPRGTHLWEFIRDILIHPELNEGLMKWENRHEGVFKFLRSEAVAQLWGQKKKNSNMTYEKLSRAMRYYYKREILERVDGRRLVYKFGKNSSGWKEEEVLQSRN
Summary of the method: as §1

ETV1 = ETV1 (Homo sapiens, UniProt P50549 1-477); conditions: protein: recombinant; tags: N-terminal GST; dsDNA, one strand shown
Summary of the method: as §1

ERF = target: T6, ERF (Homo sapiens, UniProt P50548 1-548); conditions: protein: recombinant; tags: N-terminal GST; dsDNA, one strand shown
T6 sequence: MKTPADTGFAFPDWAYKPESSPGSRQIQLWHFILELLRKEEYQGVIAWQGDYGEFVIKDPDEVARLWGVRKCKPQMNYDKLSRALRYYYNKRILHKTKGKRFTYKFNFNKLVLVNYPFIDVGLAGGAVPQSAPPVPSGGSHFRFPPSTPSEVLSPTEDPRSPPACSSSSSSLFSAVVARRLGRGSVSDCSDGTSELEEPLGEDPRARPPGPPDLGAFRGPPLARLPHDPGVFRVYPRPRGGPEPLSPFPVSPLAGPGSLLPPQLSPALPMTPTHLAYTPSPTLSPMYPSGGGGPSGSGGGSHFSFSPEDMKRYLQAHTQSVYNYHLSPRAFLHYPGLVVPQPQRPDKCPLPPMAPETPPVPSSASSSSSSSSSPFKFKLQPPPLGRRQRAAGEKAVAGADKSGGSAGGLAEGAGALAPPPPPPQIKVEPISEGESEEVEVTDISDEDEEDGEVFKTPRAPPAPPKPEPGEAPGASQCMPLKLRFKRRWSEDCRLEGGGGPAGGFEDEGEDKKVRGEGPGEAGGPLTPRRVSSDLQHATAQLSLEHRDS
Summary of the method: as §1

ETV3L = target: T7, ETV3L (Homo sapiens, UniProt Q6ZN32 1-361); conditions: protein: recombinant; tags: N-terminal GST; dsDNA, one strand shown
T7 sequence: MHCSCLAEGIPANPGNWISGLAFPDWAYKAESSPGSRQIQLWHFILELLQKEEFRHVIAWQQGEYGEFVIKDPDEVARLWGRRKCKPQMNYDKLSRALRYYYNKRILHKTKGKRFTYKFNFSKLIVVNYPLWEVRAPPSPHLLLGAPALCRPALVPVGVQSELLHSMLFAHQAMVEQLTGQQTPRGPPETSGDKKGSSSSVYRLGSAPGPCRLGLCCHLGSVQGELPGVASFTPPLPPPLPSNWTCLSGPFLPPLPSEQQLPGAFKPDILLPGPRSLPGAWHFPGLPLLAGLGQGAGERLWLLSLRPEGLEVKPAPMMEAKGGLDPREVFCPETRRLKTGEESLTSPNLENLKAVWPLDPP
Summary of the method: as §1

ETS2 = target: T8, ETS2 (Homo sapiens, UniProt P15036 1-469); conditions: protein: recombinant; tags: N-terminal GST; dsDNA, one strand shown
T8 sequence: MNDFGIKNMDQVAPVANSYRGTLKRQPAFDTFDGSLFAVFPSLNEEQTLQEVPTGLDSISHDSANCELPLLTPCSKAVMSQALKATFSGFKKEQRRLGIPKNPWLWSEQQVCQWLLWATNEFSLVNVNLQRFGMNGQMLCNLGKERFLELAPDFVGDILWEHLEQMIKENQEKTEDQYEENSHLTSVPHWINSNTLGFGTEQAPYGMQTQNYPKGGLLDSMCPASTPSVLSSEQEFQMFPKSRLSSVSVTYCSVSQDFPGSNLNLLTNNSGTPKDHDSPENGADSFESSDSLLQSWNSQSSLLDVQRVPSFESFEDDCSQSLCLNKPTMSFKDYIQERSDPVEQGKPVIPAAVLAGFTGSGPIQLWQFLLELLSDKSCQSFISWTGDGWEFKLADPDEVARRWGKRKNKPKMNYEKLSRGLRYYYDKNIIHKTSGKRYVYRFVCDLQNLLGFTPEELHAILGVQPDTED
Summary of the method: as §1

SPDEF = target: T9, SPDEF (Homo sapiens, UniProt O95238 1-335); conditions: protein: recombinant; tags: N-terminal GST; dsDNA, one strand shown
T9 sequence: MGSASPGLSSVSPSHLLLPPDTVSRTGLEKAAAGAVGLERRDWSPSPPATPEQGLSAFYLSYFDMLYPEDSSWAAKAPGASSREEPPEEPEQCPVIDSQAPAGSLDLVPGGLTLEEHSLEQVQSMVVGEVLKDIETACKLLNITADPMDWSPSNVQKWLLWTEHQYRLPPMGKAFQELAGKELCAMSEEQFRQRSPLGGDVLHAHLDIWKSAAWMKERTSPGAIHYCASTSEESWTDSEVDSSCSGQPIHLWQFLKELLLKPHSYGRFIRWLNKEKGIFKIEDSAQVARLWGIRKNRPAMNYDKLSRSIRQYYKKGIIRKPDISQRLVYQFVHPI
Summary of the method: as §1

ELF5 = target: T10, ELF5 (Homo sapiens, UniProt Q9UKW6-2 1-255); conditions: protein: recombinant; tags: N-terminal GST; dsDNA, one strand shown
T10 sequence: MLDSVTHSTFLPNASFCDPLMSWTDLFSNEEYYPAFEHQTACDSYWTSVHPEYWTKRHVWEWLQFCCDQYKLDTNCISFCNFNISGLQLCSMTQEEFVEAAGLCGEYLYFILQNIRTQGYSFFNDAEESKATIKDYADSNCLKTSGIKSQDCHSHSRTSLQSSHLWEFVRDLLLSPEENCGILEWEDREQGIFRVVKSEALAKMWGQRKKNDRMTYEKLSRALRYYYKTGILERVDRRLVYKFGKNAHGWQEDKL
Summary of the method: as §1

ETV3 = target: T11, ETV3 (Homo sapiens, UniProt P41162-2 1-143); conditions: protein: recombinant; tags: N-terminal GST; dsDNA, one strand shown
T11 sequence: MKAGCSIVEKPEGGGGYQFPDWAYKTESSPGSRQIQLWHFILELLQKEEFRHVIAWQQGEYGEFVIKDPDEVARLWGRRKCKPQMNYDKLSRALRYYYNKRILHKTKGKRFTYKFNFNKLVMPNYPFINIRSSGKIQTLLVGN
Summary of the method: as §1

ETV6 = ETV6 (Homo sapiens, UniProt P41212 1-452); conditions: protein: recombinant; tags: N-terminal GST; dsDNA, one strand shown
Summary of the method: as §1

HSF1, sequence (Q00613 whole entry): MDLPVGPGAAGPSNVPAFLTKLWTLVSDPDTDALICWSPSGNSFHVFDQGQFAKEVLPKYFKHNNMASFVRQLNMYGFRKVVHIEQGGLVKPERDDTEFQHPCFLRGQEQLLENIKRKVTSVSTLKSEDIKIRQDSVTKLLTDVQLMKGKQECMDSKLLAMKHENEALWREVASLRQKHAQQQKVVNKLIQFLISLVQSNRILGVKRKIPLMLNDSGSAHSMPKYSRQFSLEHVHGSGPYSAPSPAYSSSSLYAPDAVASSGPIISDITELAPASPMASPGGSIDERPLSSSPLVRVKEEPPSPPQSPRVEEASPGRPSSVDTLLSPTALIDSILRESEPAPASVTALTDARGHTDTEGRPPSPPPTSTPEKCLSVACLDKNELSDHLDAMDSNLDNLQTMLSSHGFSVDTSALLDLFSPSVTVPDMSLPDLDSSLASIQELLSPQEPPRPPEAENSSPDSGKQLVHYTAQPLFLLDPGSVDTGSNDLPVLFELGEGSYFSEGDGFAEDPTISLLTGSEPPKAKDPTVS
ETV5, sequence (P41161 whole entry): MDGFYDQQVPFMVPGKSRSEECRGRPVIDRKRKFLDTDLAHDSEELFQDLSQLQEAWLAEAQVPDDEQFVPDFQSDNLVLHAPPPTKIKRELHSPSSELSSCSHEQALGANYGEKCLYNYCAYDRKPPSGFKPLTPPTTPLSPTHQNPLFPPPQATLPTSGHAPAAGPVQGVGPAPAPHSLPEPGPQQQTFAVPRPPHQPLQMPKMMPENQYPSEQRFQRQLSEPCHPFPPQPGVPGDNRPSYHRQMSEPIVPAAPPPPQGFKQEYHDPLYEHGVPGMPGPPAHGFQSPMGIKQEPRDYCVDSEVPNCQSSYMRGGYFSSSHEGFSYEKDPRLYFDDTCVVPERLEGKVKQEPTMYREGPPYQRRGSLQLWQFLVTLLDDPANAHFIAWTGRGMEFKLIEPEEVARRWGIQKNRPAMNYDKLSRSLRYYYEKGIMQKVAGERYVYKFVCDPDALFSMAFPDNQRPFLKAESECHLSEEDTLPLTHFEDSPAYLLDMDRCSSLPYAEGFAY
ETV6, sequence (P41212 whole entry): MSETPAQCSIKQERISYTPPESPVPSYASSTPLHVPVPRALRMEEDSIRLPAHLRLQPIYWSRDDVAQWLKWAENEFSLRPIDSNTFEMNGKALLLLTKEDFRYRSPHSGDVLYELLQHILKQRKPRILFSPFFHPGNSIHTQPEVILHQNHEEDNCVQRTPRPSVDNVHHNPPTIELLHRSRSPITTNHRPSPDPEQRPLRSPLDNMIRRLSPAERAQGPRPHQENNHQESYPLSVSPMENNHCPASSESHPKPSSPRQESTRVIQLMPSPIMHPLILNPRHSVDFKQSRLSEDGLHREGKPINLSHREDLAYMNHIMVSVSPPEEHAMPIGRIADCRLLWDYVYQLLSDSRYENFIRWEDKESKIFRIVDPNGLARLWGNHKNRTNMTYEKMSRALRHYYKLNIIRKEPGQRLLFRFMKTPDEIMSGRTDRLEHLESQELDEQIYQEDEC
ELF4, sequence (Q99607 whole entry): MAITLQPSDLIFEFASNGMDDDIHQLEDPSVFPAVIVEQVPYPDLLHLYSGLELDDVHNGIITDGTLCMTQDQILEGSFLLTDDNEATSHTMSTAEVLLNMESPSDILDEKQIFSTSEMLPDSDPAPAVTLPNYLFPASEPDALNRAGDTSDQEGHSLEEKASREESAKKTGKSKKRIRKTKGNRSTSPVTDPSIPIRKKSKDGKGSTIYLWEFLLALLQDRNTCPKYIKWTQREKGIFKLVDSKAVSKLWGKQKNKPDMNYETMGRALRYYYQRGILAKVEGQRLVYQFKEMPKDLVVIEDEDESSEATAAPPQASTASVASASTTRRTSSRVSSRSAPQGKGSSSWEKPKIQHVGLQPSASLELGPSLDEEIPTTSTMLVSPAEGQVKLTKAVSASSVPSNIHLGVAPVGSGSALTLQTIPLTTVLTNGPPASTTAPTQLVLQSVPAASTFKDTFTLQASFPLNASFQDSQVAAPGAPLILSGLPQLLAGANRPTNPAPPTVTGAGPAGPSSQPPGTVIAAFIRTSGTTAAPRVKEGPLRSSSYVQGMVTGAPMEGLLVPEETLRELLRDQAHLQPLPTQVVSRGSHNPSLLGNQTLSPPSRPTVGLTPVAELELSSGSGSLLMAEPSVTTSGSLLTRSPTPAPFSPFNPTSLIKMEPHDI
ETV1, sequence (P50549 whole entry): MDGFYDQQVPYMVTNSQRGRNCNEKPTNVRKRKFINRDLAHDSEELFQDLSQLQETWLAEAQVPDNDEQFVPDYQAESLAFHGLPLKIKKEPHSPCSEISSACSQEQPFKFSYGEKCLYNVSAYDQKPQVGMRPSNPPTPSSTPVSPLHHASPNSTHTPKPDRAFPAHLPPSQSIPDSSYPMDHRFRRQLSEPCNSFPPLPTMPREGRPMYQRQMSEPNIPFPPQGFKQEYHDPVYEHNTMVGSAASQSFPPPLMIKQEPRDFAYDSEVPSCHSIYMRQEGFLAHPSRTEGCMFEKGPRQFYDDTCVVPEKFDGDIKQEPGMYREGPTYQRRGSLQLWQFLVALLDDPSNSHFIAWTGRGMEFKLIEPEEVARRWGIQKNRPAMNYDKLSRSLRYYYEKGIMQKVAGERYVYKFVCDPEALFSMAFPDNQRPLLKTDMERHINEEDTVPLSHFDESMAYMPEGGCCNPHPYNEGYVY

| Sequence | binding signal (FEV) | binding signal (ETV5) | binding signal (HSF1) | binding signal (SPIC) | binding signal (ELF4) | binding signal (ELK4) | binding signal (ETV2) | binding signal (ELF3) | binding signal (ETV1) | binding signal (ERF) | binding signal (ETV3L) | binding signal (ETS2) | binding signal (SPDEF) | binding signal (ELF5) | binding signal (ETV3) | binding signal (ETV6) |
| --- | --- | --- | --- | --- | --- | --- | --- | --- | --- | --- | --- | --- | --- | --- | --- | --- |
| GGATCC | 1.16 fold enrichment (6-mer frequency, TF over GST control) | 1.17 fold enrichment (6-mer frequency, TF over GST control) | 1.04 fold enrichment (6-mer frequency, TF over GST control) | 1.13 fold enrichment (6-mer frequency, TF over GST control) | 1.13 fold enrichment (6-mer frequency, TF over GST control) | 1.05 fold enrichment (6-mer frequency, TF over GST control) | 1.29 fold enrichment (6-mer frequency, TF over GST control) | 1.29 fold enrichment (6-mer frequency, TF over GST control) | 1.14 fold enrichment (6-mer frequency, TF over GST control) | 1.06 fold enrichment (6-mer frequency, TF over GST control) | 1.15 fold enrichment (6-mer frequency, TF over GST control) | 1.22 fold enrichment (6-mer frequency, TF over GST control) | 2.07 fold enrichment (6-mer frequency, TF over GST control) | 1.13 fold enrichment (6-mer frequency, TF over GST control) | 1.13 fold enrichment (6-mer frequency, TF over GST control) | 1.08 fold enrichment (6-mer frequency, TF over GST control) |
| CCACAA | 1.15 fold enrichment (6-mer frequency, TF over GST control) | 1.19 fold enrichment (6-mer frequency, TF over GST control) | 1.1 fold enrichment (6-mer frequency, TF over GST control) | 1.09 fold enrichment (6-mer frequency, TF over GST control) | 1.17 fold enrichment (6-mer frequency, TF over GST control) | 1.07 fold enrichment (6-mer frequency, TF over GST control) | 1.14 fold enrichment (6-mer frequency, TF over GST control) | 1.39 fold enrichment (6-mer frequency, TF over GST control) | 1.19 fold enrichment (6-mer frequency, TF over GST control) | 1.24 fold enrichment (6-mer frequency, TF over GST control) | 1.26 fold enrichment (6-mer frequency, TF over GST control) | 1.23 fold enrichment (6-mer frequency, TF over GST control) | 1.14 fold enrichment (6-mer frequency, TF over GST control) | 1.18 fold enrichment (6-mer frequency, TF over GST control) | 1.12 fold enrichment (6-mer frequency, TF over GST control) | 1.18 fold enrichment (6-mer frequency, TF over GST control) |

Reference: paper PMC7862700, “An all-to-all approach to the identification of sequence-specific readers for epigenetic DNA modifications on cytosine”
